Shown are actives, neighbours in structure and some others; about 18% of the full set was active somewhere.
LDHA block: qHTS assay for inhibitors of human lactate dehydrogenase; activity change, % (values are at about 110 or 230 µM); L-lactate dehydrogenase A chain (Homo sapiens), P00338; purified LDHA, NADH/diaphorase-resazurin fluorescence; active compounds read low; actives 0.15% (n = 480,000); in the data active means activity change below about -30%; inconclusive means mostly about -25% to -30%;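 further: plate controls were DMSO wells for no effect and wells without enzyme for full effect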
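Human LDH5 at 2 nM final in Tris HCl pH 7.4 with 0.06 mM NADH and 0.2 mM pyruvate, reacted 5 minutes at room temperature. Remaining NADH coupled via diaphorase/resazurin; resorufin fluorescence read at 0 and 20 minutes, normalized to enzyme-free and DMSO wells.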
TDP1 cell noCPT: qHTS for Inhibitors of human tyrosyl-DNA phosphodiesterase 1 (TDP1): qHTS in cells in absence of CPT | DT40 Tdp1-/- hTDP1 cells, no CPT, ATP luminescence, 48 h | Potency, µM (highest dose often 46.2 µM), for the others: top-dose activity change, negative = growth inhibition, most hits filed as inhibitors | actives 15% (n = 420,000) | AID 686978, 2013; further: potency means the concentration at half of the fitted maximal effect; nearly all actives have a fitted effect of over 55% in size
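Camptothecin absent (DMSO only). Human TDP1-complemented DT40 knockout cells, 400 cells/well, 37 °C for minimum 48 hr; ATP measured via CellTiter-Glo, 30 min dark incubation, luminescence.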
IL-1B inflam inh: qHTS for Inhibitors of Inflammasome Signaling: IL-1-beta AlphaLISA Primary Screen; THP-1 LPS/ATP IL-1B secretion, AlphaLISA, 16 h; active compounds read low; activity change, % at 57.5 µM; actives 4.7% (n = 360,000); AID 743279, 2014; in the data active means activity change below about -50%; inconclusive means mostly about -30% to -49%
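Secreted IL-1B measured by AlphaLISA bead assay after 16 h compound exposure of THP-1 cells; compounds (final up to 57.5 uM) added 1 h before LPS (250 ng/mL) and ATP (1.25 mM) stimulation; lower signal means less secretion.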
DT40 TDP1 CPT: qHTS for Inhibitors of human tyrosyl-DNA phosphodiesterase 1 (TDP1): qHTS in cells in presence of CPT; Potency, µM (doses to about 46.2 µM), for inactives: at the highest dose activity change, negative = growth inhibition, actives largely listed as inhibitors; chicken DT40 Tdp1-/-;hTDP1 cells + 20 nM CPT, ATP luminescence, 48 h; actives 12% (n = 420,000); further: potency means the concentration at half of the fitted maximal effect; nearly all actives have a fitted effect of over 55% in size
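Chicken DT40 Tdp1-/- cells stably complemented with human TDP1 were seeded at 400 cells/well in medium containing 20 nM camptothecin, exposed to pin-transferred compounds, and grown at 37 °C for at least 48 hr. Viability was read as ATP luminescence.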
RORgamma inh: qHTS for inhibitors of ROR gamma transcriptional activity; Drosophila S2 Gal4-RORgamma UAS-luciferase reporter, 20 h; Potency, µM (highest dose often 53.6 µM), inactives show top-dose activity change, negative = inhibition, most hits filed as inhibitors; actives 5.4% (n = 310,000); AID 2551, 2010; further: potency means the concentration at half of the fitted maximal effect; nearly all actives have a fitted effect of over 60% in size
Target sequence (P51450 whole entry, looked up, the tested form may be a part): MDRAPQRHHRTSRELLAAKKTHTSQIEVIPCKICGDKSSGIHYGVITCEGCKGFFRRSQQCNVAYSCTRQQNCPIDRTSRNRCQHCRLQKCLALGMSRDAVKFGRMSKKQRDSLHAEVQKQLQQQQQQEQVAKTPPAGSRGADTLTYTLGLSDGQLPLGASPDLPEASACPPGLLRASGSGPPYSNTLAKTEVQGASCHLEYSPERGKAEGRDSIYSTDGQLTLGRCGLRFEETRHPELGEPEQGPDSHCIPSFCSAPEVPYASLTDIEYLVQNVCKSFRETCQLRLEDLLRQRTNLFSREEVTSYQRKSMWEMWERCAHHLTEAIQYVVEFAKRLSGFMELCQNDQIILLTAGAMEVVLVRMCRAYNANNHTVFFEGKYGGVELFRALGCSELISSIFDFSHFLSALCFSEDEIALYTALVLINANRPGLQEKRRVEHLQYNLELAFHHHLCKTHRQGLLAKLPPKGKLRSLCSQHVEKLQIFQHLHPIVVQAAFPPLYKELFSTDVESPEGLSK
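Drosophila Schneider cells stably carrying a metallothionein-driven Gal4 DBD–ROR gamma fusion and a UAS-Photinus luciferase reporter were exposed to compound for 1 hr, then induced with copper sulfate (700 uM final) for 20 hr at ambient temperature before luminescence reading.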
VP16 counter: VP16 counterscreen qHTS for inhibitors of ROR gamma transcriptional activity. actives 3.5% (n = 310,000). Potency, µM (top dose mostly 53.6 µM), without a hit: at the highest dose activity, negative = inhibition, most hits filed as inhibitors. Drosophila S2 Gal4-VP16 UAS-luciferase, luminescence, 20 h. AID 2546, 2010;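 further: Gal4-VP16 expression switched on by copper sulfate through the metallothionein promoter; potency means the concentration at half of the fitted maximal effect; nearly all actives have a fitted effect of over 50% in size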
* hit, by the source's call; u = inconclusive; x = no result shown; [ ] = dose if it differs, or a comment. Unless noted, the call rests on the fitted dose curve; in most records, active means well fitted curve in the direction sought with a large enough effect; inconclusive means small, poorly fitted or top-dose-only effect, or another doubt; inactive means no such curve, though single readings can be large; an effect the other way counts as inactive or inconclusive. Unless noted, on the % scale 0 is the no-effect control and ±100 the full control effect.

SMILES | LDHA block | TDP1 cell noCPT | IL-1B inflam inh | DT40 TDP1 CPT | RORgamma inh | VP16 counter
[2H]C(CCOS(N)(=O)=O)c1ccc(C(C)(C)C)cc1 (stereo not given) | -1.6 | 20.6µM* | 17.9 | 20.6µM* | -33.2% | u
CCOC(=O)C(C(=O)OCC)C(NC(=O)OC)C(Cl)(Cl)Cl (stereo not given) | -3.3 | x | x | x | x | x
COc1cc(C(=O)OCC(=O)Nc2sccc2C(N)=O)cc(OC)c1OC | -2.2 | 3.66µM* | 78.2 | 4.61µM* | 3.3% | 1.4%
O=C(CCN1CCN(C(c2ccccc2)c2ccccc2)CC1)N/N=C/c1ccc(O)cc1O | 3.1 | 5.17µM* | 81.8 | 6.51µM* | 14.1µM* | -19.4%
NS(=O)(=O)OCCCc1ccccc1 | -5.5 | -11.3% | 20.2 | u | 0.9% | -0.2%
COc1cccc(/C=N/Nc2c(Cl)cncc2Cl)c1O | 12.2 | u | -7.0 | -16.2% | 15.4% | -12.2%
Cc1cc(=O)[nH]c(SCC(=O)/C=C2\N(C)c3ccccc3C2(C)C)n1 | -5.1 | 9.2µM* | -14.6 | u | u | u
N#Cc1ccccc1COc1ccc(C(=O)c2ccc(F)cc2)cc1 | 11.1 | x | x | x | x | x
O=C(O)c1ccc2c(c1)oc1ccccc12 | 3.7 | x | x | x | x | x
O=C1C(=O)N(CCN2CCOCC2)C(c2ccccc2Cl)/C1=C(\O)c1ccc(Cl)cc1 (stereo not given) | -11.7 | x | x | x | x | x
Cc1cccc(-c2nc3scc(CCNS(=O)(=O)c4ccc5c(c4)OCCO5)n3n2)c1 | 0.6 | u | x | 23.1µM* | x | x
CC(C)(C)c1ccc(C(=O)CCCSC2=C(C#N)C(c3ccco3)C3=C(CCCC3=O)N2)cc1 (stereo not given) | -2.5 | 9.2µM* | -11.1 | 16.4µM* | 2.8% | -16.1%
COC(=O)c1ccc2nc(-c3ccco3)c(Cc3ccc(OC)cc3C)n2c1 | -0.2 | u | -18.3 | u | x | x
Cc1ccc2nc(C)c(C(=O)/C=C/c3ccccc3C)c(-c3ccccc3)c2c1 | -2.5 | x | x | x | x | x
COc1ccc(CNC(=O)C(F)(F)F)cc1 | 2.2 | x | x | x | x | x
Cc1c(C(=O)Nc2ccc(F)cc2)oc2ccc(S(=O)(=O)N3CCC4(CC3)OCCO4)cc12 | -5.2 | 22.4µM* | 0.0 | 15.8µM* | 38.8% | -3.8%
COc1ccc2c(C)c(CC(=O)NCc3ccc(C)cc3)c(=O)oc2c1 | -0.1 | x | x | x | x | x
CCCN(CCC)CC(O)CN(c1ccccc1)S(=O)(=O)c1ccc(C)cc1 (stereo not given) | -14.0 | u | -23.8 | u | -3.7% | -1.1%
Cc1ccnc2c(N)cccc12 | x | 12.6µM* | x | u | x | x
Cn1c(=O)[nH]c(=O)c2c1nc(NCCc1ccccc1)n2CC(=O)c1ccccc1 | 12.1 | x | x | x | x | x
O=C(NC1CCCc2ccccc21)C1CCN(c2nnc(-n3cccc3)s2)CC1 (stereo not given) | -7.2 | u | -25.8 | 23.1µM* | u | 0.9%
CCOC(=O)c1sc(NC(=O)c2cc3nc(-c4ccc(Br)cc4)cc(C(F)(F)F)n3n2)c(C(=O)OCC)c1C | 5.6 | 23.1µM* | x | u | x | x
CCCCCCn1c(SCCC)nc2c1c(=O)[nH]c(=O)n2C | -1.4 | 10.3µM* | 17.3 | -22.8% | -12.6% | -1.3%
O=c1[nH]c(-c2ccc(Cl)cc2)cs1 | -10.3 | -23.9% | -55.2* | u | -24.9% | -7.3%
O=C(c1ccc(CN2CCc3ccccc3C2)cc1)N1CCCCC1 | -1.5 | u | 8.0 | -27.8% | 13.4% | 1.6%

Source: PubChem (National Center for Advancing Translational Sciences (NCATS))
